Source: PubChem
LGR2 antag: inhibitors of bursicon-induced LGR2 CRE-luciferase signal, primary screen, cell-based, HEK293, CRE-luciferase reporter, bursicon stimulation. bursicon-stimulated, 4 h. 380,000 compounds, 0.35% hits. Drosophila bursicon receptor LGR2 (rickets). inhibition, % at 9.99 µM;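 active = drop in luminescence signal, shown as inhibition above about 50% in the replicate tests, limit read from the data, passing the limit was not always enough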;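 note: agonist challenge used bursicon conditioned medium at about half maximal strength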
Mdm2-MdmX inh: inhibitors of human Mdm2-MdmX association, primary screen, cell-based, luminescence, split luciferase, SaOS-2, uHTS; SaOS-2 split-luciferase Mdm2/MdmX complementation; inhibition, % at 8 µM; 330,000 compounds, 3% hits; AID 485346, 2010;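 active = inhibition of at least 50% at 8 µM in the primary screen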
Target sequence (O15151 whole entry, looked up): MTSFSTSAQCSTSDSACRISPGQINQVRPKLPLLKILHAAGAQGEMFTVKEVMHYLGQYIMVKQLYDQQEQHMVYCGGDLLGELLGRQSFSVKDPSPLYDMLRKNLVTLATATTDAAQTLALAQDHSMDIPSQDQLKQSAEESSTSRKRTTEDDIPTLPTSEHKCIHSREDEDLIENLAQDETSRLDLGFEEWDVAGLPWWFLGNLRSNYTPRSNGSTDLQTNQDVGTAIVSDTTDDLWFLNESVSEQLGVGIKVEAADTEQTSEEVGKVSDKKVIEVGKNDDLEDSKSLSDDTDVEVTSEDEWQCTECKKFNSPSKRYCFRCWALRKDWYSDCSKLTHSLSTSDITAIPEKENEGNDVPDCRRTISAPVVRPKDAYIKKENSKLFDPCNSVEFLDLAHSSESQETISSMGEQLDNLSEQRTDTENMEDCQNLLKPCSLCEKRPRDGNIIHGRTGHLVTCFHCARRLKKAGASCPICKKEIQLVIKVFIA
Target sequence (Q00987 whole entry, looked up): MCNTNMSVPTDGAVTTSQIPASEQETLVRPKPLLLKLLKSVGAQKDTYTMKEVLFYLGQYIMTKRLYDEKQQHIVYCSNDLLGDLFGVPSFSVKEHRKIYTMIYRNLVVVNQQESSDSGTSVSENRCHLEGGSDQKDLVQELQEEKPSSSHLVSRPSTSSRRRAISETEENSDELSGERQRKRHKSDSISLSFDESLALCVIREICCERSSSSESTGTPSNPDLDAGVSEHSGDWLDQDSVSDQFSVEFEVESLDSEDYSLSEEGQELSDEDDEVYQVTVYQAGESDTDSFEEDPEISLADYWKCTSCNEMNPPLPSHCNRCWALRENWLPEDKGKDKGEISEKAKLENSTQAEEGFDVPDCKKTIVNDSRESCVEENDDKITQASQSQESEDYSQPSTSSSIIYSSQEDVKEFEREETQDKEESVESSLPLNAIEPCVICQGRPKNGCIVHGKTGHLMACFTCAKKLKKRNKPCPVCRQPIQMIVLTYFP
Peg3 prom inh: Peg3 promoter-driven luciferase inhibitors, primary screen, cell-based, HeLa, luciferase luminescence. AID 588405, 2011. inhibition, % at 20 µM. 360,000 compounds, 1.7% hits. HeLa PEG-Prom luciferase reporter, overnight;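 active = inhibition of at least 50% at 20 µM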
KKLEB tox: cytotoxicity in KKLEB CF airway cells, primary screen, cytotoxicity control for CF NF-kB inhibitor project, cell-based, uHTS, fluorescence assay plates. KKLEB CF airway cells viability, ATPlite luminescence, overnight; active compounds read low; cells stimulated with P. aeruginosa culture filtrate. activity change (cytotoxicity), % at 5 µM. 360,000 compounds, 0.36% hits. AID 602141, 2011;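 active = corrected activity change at or below -50% at 5 µM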
HSP90 refold inh: HSP90 inhibitors, primary screen, cell lysate, luminescence | Heat shock protein HSP 90 (rabbit reticulocyte lysate; luciferase refolding) | Rabbit reticulocyte lysate, luciferase refolding luminescence, 3 h | inhibition, % at 5.6 µM | 290,000 compounds, 0.91% hits | AID 1789, 2009;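 active = inhibition above the screen-wide mean plus 3 SD, computed separately per campaign, cut at about 16% in these data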;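 note: 0% = DMSO wells and 100% = 60 µM geldanamycin wells; inhibitors lower the luminescence because luciferase stays unfolded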
CF NFkB block: inhibitors of PAF-induced NF-kB signaling, primary screen, cell-based, GFP fluorescence, uHTS; KKLEB NF-kB-GFP reporter, GFP fluorescence overnight; inhibition, % at 5 µM; 360,000 compounds, 0.86% hits; AID 588850, 2011;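 active = at least 50% inhibition at 5 µM, scaled per plate between neutral and stimulator controls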;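 note: PAF is a Pseudomonas aeruginosa culture filtrate used as stimulus; plate controls were PAF-stimulated DMSO wells for no effect and unstimulated DMSO wells for full effect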
Active calls of the source: *. Compounds with a hit are over-represented: about 3.6% of the library has one in this group of screens.

`Cc1ccc(S(=O)(=O)/N=C2\C=C(NS(=O)(=O)c3ccccc3)C(=O)c3ccccc32)cc1` gave LGR2 antag 11, Peg3 prom inh -41, KKLEB tox -3 and CF NFkB block 73*.
`CC(C)C[C@H](N)c1nnc(S(=O)(=O)Cc2cccc(F)c2)o1` gave LGR2 antag -3, Mdm2-MdmX inh 24, Peg3 prom inh 67*, KKLEB tox 1, HSP90 refold inh -2 and CF NFkB block 28.
`O=C(C[C@@H]1C=C[C@@H](NC(=O)CC2CC2)[C@H](CO)O1)NCc1ccccc1` gave LGR2 antag -8.
Screening CCC(=O)NC[C@H]1[C@H](c2ccccc2)[C@H](CO)N1C(=O)C1CCC1 returned LGR2 antag -2.
`Cc1ccc(C(=O)/C=C/c2cn(CN3CCN(C)CC3)c3ccccc23)cc1` gave LGR2 antag -85, Mdm2-MdmX inh -149, Peg3 prom inh -197, KKLEB tox -1, HSP90 refold inh 5 and CF NFkB block -17.
`COc1ccc(C(=O)CC(=O)C(=O)Nc2ccc(C)cc2Cl)cc1` gave LGR2 antag -8, Mdm2-MdmX inh 20, Peg3 prom inh 21, KKLEB tox 2, HSP90 refold inh 0 and CF NFkB block -19.
For CCOC(=O)c1c(OCC)[nH]c2c1cc(O)c1ccccc12 the results were Mdm2-MdmX inh 8, Peg3 prom inh -16, KKLEB tox -22, HSP90 refold inh 3 and CF NFkB block 85*.
For CCNc1nc(N)c(C(=O)c2ccc(Cl)s2)s1 the results were Mdm2-MdmX inh 11, Peg3 prom inh -260, KKLEB tox 6, HSP90 refold inh 2 and CF NFkB block 55*.
COC(=O)c1ccc(C2c3[nH]c4ccccc4c3C[C@H]3C(=O)N(C4CCN(Cc5ccccc5)CC4)CC(=O)N23)cc1 (some centres not stated) was read as LGR2 antag 18, Mdm2-MdmX inh 16, Peg3 prom inh 4, KKLEB tox -7, HSP90 refold inh 3 and CF NFkB block 19.
`COc1cc(-c2nc3ccc4ccccc4c3c3c2CCC3)cc(OC)c1O` gave LGR2 antag 3, Mdm2-MdmX inh 40, Peg3 prom inh 10, KKLEB tox 10, HSP90 refold inh -4 and CF NFkB block -10.
`O=C(NCC(c1ccco1)N1CCc2ccccc21)c1ccccc1F` (configuration not stated) gave LGR2 antag 17, Mdm2-MdmX inh 20, Peg3 prom inh 6, KKLEB tox -7 and CF NFkB block 14.
COc1cccc(NC(=O)CN(C)C(=O)c2cc(-c3ccccc3)nc3ccccc23)c1 was read as LGR2 antag 4, Mdm2-MdmX inh 18, Peg3 prom inh 50, KKLEB tox -4 and CF NFkB block -30.
`c1ccc(CNc2nc3ccccc3n3cnnc23)nc1` gave LGR2 antag -14, Mdm2-MdmX inh 10, Peg3 prom inh -33, KKLEB tox -10, HSP90 refold inh -4 and CF NFkB block 19.
For CCSC1=C(C#N)C2(CCCCC2)C(C#N)C(=O)N1 (configuration not stated) the results were Mdm2-MdmX inh -21, Peg3 prom inh 54*, KKLEB tox 3, HSP90 refold inh 3 and CF NFkB block 9.
`COCc1c(C#N)c(NCCc2ccc(F)cc2)nc(C)c1[N+](=O)[O-]` gave LGR2 antag -1, Mdm2-MdmX inh -5, Peg3 prom inh 19, KKLEB tox 0, HSP90 refold inh 1 and CF NFkB block -11.
COc1ccc(C2CC(c3ccncc3)=NN2c2ccc(S(N)(=O)=O)cc2)cc1 (configuration not stated) was read as LGR2 antag -43, Mdm2-MdmX inh 27, Peg3 prom inh -225, KKLEB tox 0 and CF NFkB block -14.
Screening c1ccc(-c2ccc(OCCCNC3CCCC3)cc2)cc1 returned Mdm2-MdmX inh 15, Peg3 prom inh 74*, KKLEB tox -10, HSP90 refold inh 3 and CF NFkB block 5.
For CCNC(=O)C[C@H]1CC[C@H]2[C@@H](COC[C@@H](O)CN2C(=O)C2CC2)O1 the results were LGR2 antag 0.
COc1ccc(NS(=O)(=O)c2cccc(C(=O)N3CCC3)c2)cc1 was read as LGR2 antag 5, Mdm2-MdmX inh 14, Peg3 prom inh 11, KKLEB tox 3 and CF NFkB block 18.
